RXFP1 antag: antagonists of human relaxin receptor RXFP1; Q9HBX9; HEK293-RXFP1, relaxin-stimulated cAMP HTRF, 30 min; hits give low values; activity change, negative = inhibition, % at 57.5 µM; hit rate 0.59% among 350,000; AID 1259400;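 active means activity change of -60% or lower, but not beyond a set lower limit; inconclusive means change between -60% and -40%, or beyond the set limit; inactive means change above -40%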; further: on the % scale 0 is the no-effect control and ±100 the full control effect
Target sequence (Q9HBX9 whole entry, looked up): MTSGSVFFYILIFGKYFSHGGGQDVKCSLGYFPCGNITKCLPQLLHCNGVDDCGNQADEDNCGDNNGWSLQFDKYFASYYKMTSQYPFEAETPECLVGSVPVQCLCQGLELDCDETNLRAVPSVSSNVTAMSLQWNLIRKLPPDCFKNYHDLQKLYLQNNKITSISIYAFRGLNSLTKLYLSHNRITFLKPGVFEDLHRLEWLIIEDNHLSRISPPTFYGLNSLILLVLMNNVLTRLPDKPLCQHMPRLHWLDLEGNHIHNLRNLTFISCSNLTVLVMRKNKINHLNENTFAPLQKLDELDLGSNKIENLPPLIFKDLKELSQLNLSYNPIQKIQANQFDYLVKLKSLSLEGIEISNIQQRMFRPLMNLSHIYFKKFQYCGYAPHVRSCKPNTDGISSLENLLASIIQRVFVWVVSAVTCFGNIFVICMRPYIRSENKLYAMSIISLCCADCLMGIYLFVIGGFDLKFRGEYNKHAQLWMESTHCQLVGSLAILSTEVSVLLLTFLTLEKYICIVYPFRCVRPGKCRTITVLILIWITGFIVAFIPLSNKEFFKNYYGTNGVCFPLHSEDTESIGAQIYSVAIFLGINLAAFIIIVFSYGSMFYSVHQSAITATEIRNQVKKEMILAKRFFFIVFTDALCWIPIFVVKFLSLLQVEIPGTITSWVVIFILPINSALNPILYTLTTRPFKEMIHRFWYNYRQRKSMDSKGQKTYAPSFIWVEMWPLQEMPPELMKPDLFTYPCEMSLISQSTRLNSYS
Akt phos inh: Akt phosphorylation inhibition; Neuro2A IGF-stimulated pAkt S473 HTRF, 20 min; hits give low values; activity change, % for hits at 50 µM; hit rate 0.32% among 360,000; AID 651550; in the data active means activity change below about -80%; inconclusive means mostly about -51% to -80%; further: on the % scale 0 is the no-effect control and ±100 the full control effect
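Neuro2A cells in DMEM with 0.5% FBS, overnight at 37 deg C, given compound at single 50 µM final, then IGF (6 nM final) for 20 min at 37 deg C. Lysed; phospho-Akt Ser473 by HTRF after 24 h, 665/615 ratio.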
RXFP1 ag: activates the human relaxin receptor RXFP1; Q9HBX9; HEK293T-RXFP1 cAMP TR-FRET, 30 min; response scale: percent of porcine relaxin response, buffer zero; Potency, µM (top dose mostly 57.5 µM), inactives show top-dose activation, hits mostly activators; hit rate 0.3% among 370,000; AID 2676; active means well fitted activation curve with a large enough effect; inconclusive means small, poorly fitted or top-dose-only effect; further: potency means the concentration at half of the fitted maximal effect; on the % scale 0 is the no-effect control and ±100 the full control effect; nearly all actives have a fitted effect of over 60% in size
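HEK293T cells stably expressing RXFP1 were pretreated with the PDE4 inhibitor Ro 20174, exposed to compounds for 30 min at 37C, lysed, and cAMP was read by TR-FRET. Data normalized to buffer (basal) and 29 nM porcine relaxin (100%).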
gsp agonist: agonists of gsp mutant (McCune-Albright syndrome) | gsp mutant cells, cAMP HTRF, 30 min | Potency, µM (highest dose often 76.9 µM), for the others: top-dose activation (cAMP increase), hits mostly activators | hit rate 0.13% among 340,000 | AID 624287; active means well fitted activation curve with a large enough effect; inconclusive means small, poorly fitted or top-dose-only effect, or another doubt; inactive means no such curve, though single readings can be large or run the other way; cell line not stated here;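 further: phosphodiesterase inhibitor Ro 20-1724 added with compounds to block cAMP breakdown; potency means the concentration at half of the fitted maximal effect; nearly all actives have a fitted effect of over 60% in size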
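Cells in DMEM/10% FBS with G418 were pretreated with compounds in DMSO plus […] (300 uM stock) for 30 min at 37C. cAMP was measured by HTRF (cAMP-d2 plus anti-cAMP antibody-K) after 30 min at room temperature.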
gsp antag: antagonists of gsp mutant (McCune-Albright syndrome); gsp-mutant cells, cAMP HTRF, 30 min; Potency, µM (titrated, usually from 76.9 µM), for inactives: at the top dose activity change, negative = inhibition, most hits filed as inhibitors; hit rate 0.4% among 340,000; AID 624288; calls by dose curve; cell line not stated here;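 further: intracellular cAMP measured with PDE inhibitor Ro 20-1724 present during compound exposure; potency means the concentration at half of the fitted maximal effect; on the % scale 0 is the no-effect control and ±100 the full control effect; nearly all actives have a fitted effect of over 65% in size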
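G418-selected cells were plated in DMEM/10% FBS for 16-24 h at 37C, then treated with compounds plus the PDE inhibitor […] (300 uM solution added) for 30 min at 37C. Intracellular cAMP was measured by HTRF after 30 min lysis at room temperature.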
* = called active by the depositor; [ ] = another dose, or the depositor's remark. This is a sample that favours compounds with a hit; in the whole collection about 1.2% have one here.

Screening O=C(Cc1cccc2ccccc12)N/N=C/c1ccc(Sc2nc3ccccc3s2)o1 returned RXFP1 antag -19.2, Akt phos inh -112.2%*, RXFP1 ag -0.7%, gsp agonist -27.6% and gsp antag -20.8%.
COc1cc2ccccc2cc1C(=O)Nc1ccc(C)cc1 was read as RXFP1 antag -15.9, Akt phos inh inactive, RXFP1 ag 0.0%, gsp agonist 4.8% and gsp antag 31.6µM*.
NS(=O)(=O)c1cc(C(=O)NN2C[C@H]3[C@H]4CCC(C4)[C@H]3C2)ccc1Cl was read as RXFP1 antag -7.0.
For CC(=O)c1ccc(NS(=O)(=O)c2ccc3[nH]c(=O)[nH]c3c2)cc1 the results were RXFP1 antag 8.3 and RXFP1 ag 1.1%.
Screening Nc1c(I)cc(I)c(C(=O)N(CCC(=O)O)c2ccccc2)c1I returned RXFP1 antag -19.3.
CC1=C(C(=O)Nc2ccccc2)C(c2ccncc2)n2nnnc2N1 (stereo unspecified) was read as RXFP1 antag -4.0, Akt phos inh inactive, RXFP1 ag 1.1%, gsp agonist 2.7% and gsp antag 15.5%.
Screening CCOC(=O)c1c(C)n(-c2ccccc2)c2ccc(OC(=O)c3ccccc3NC(=O)C(C)C)cc12 returned RXFP1 antag -32.2 and RXFP1 ag -0.6%.
c1ccc(C(O[C@H]2CCCN(CCc3ccc4c(c3)OCO4)C2)c2ccccc2)cc1 was read as RXFP1 antag -61.6*.
For COc1cccc(N(C)C(=S)Oc2ccc3c(c2)CCCC3)n1 the results were RXFP1 antag -65.4*.
`Cc1[nH]n(-c2ccccc2)c(=O)c1/C=C1\C=NN=C1c1ccccc1` gave RXFP1 antag -109.9*, Akt phos inh inactive, RXFP1 ag 2.0%, gsp agonist -2.6%[15.4 µM] and gsp antag inconclusive.
`CC1=C(C(=O)Nc2cccnc2)C(c2ccc(Cl)cc2)n2nc(SCc3ccccc3)nc2N1` (stereo unspecified) gave RXFP1 ag -0.6%.
For Cc1cccc(OCc2ccc(-c3nc(C#N)c(NCc4cccnc4)o3)o2)c1 the results were RXFP1 antag 3.5 and RXFP1 ag 1.7%.
For CCn1c2ccccc2c2cc(/C=N/NC(=O)c3ccncc3)ccc21 the results were RXFP1 antag -7.8, Akt phos inh inactive, RXFP1 ag -0.3% and gsp agonist -2.5%[15.4 µM].
Screening O=C(COc1ccccc1[N+](=O)[O-])Nc1ccc(N2CCN(C(=O)c3cccs3)CC2)cc1 returned RXFP1 antag -27.6, Akt phos inh inactive, RXFP1 ag 0.3%, gsp agonist 0.7%[15.4 µM] and gsp antag 28.2µM*.
For CC(C)N1CCC2(CC1)N=C(c1ccc3c(c1)OCO3)CC(c1cc(Cl)ccc1O)N2 (stereo unspecified) the results were RXFP1 antag -66.6*, Akt phos inh inactive, RXFP1 ag 0.0%, gsp agonist 33.3% and gsp antag -6.5%.
`CC(=O)N1c2ccccc2CC1C(=O)N1CCN(c2cccc(Cl)c2)CC1` (stereo unspecified) gave RXFP1 antag -9.8 and RXFP1 ag 1.4%.
`Cc1c(N/N=C(\C#N)C(=O)c2ccc(Cl)cc2)c(=O)n(-c2ccccc2)n1C` gave RXFP1 antag 2.1, Akt phos inh inactive, RXFP1 ag 1.3%, gsp agonist 19.6% and gsp antag -19.2%.
O=S(=O)(O)OCC1OC(OC2(COS(=O)(=O)O)OC(COS(=O)(=O)O)C(OS(=O)(=O)O)C2OS(=O)(=O)O)C(OS(=O)(=O)O)C(OS(=O)(=O)O)C1OS(=O)(=O)O (stereo unspecified) was read as RXFP1 antag 19.1.
`Cc1ccc(N2CCN(S(=O)(=O)N3CCCCC3)CC2)c(C)c1` gave RXFP1 antag -70.3*, Akt phos inh inactive, RXFP1 ag -0.2%, gsp agonist -0.4%[15.4 µM] and gsp antag -8.9%.

Assay outcomes: PubChem, National Center for Advancing Translational Sciences (NCATS)
